Compounds without any hit were thinned out: in the full panel of roughly 83,000, 20% have a hit.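 Cells were grown in 96-well plates and exposed to the test compound at a single concentration for 48 hours; results are reported as percent growth, with values below 10 considered active.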 Calls of active or inactive are those of the source.
Key:
Experiment in all cases: NCI-60 one-dose screen, 48 h (100 = growth as untreated, 0 = no growth, -100 = all killed)
Settings in all cases: 10 µM unless noted
[1] = system: SR leukemia
[2] = system: RPMI-8226 leukemia
[3] = system: OVCAR-8 ovarian
[4] = system: OVCAR-5 ovarian
[5] = system: OVCAR-4 ovarian
[6] = system: SK-OV-3 ovarian
[7] = system: IGROV1 ovarian
[8] = system: HS 578T breast
[9] = system: NCI/ADR-RES ovarian
[10] = system: OVCAR-3 ovarian

Measured: growth

CCC1S/C(=N\N=C(/C)c2ccco2)N(c2ccccc2)C1=O (configuration not stated)
active: [7] -17.1%
inactive: [1] 92.4% | [2] 60.4% | [3] 106% | [4] 105% | [5] 98.4% | [6] 135% | [8] 231% | [9] 105%

CN1CCN(CC(O)COc2c(Br)c(Br)c(Br)c3c2OC(C)(C)C3)CC1 (configuration not stated)
inactive: [3] 91.1% | [4] 78.9% | [5] 82.3% | [6] 109% | [8] 55.5% | [9] 64.5%
active: [1] -26.4% | [2] -11.3% | [7] -66.9%

COc1ccccc1N1CCN(CC(O)COc2c(Br)c(Br)c(Br)c3c2OC(C)(C)C3)CC1 (configuration not stated)
inactive: [3] 62.2% | [4] 61.2% | [5] 30.4% | [6] 84.2% | [8] 67.3% | [9] 45.7%
active: [1] -50.4% | [2] 1.1% | [7] -19.7%

Cc1cccc(CC(=O)c2ccccc2)n1
inactive: [1] 94.4% | [2] 89.4% | [3] 91.8% | [4] 83.8% | [5] 90% | [6] 92.2% | [7] 97% | [8] 91% | [9] 75.7%

O=C(Cn1c2ccccc2c2ccncc21)N/N=C/c1cc(O)c(O)c(O)c1
inactive: [1] 106% | [2] 100% | [3] 103% | [4] 111% | [5] 110% | [6] 99.4% | [7] 107% | [8] 105% | [9] 103%

COc1cc(-c2nc3sc(C)cn3c2/C=C2\C(=O)Nc3ccccc32)c(Br)c(OC)c1OC
inactive: [2] 28.6% | [3] 65% | [4] 81.6% | [5] 54.4% | [6] 31.2% | [8] 15.7% | [9] 22.9%
active: [1] 3.87% | [7] -11.8%

C[C@H]1C=C(C[C@@H](O)CCCCCCCCCC[C@@H](O)[C@H]2CCC(=O)O2)C(=O)O1
active: [7] -23.5%
inactive: [1] 114% | [2] 79.9% | [3] 96.7% | [4] 91.7% | [5] 97.6% | [6] 110% | [8] 128% | [9] 99.6%

COc1cc2c(cc1OCCCCC(=O)Nc1ccc(-c3nc4ccccc4s3)cc1)N=C[C@@H]1CCCN1C2=O
inactive: [6] 22.4% | [9] 67.6%
active: [1] -55.4% | [2] -58.3% | [3] -8.71% | [4] 4.91% | [5] -11.9% | [7] -17.1% | [8] -37.5%

CCC1S/C(=N\N=C(/C)c2cccs2)N(c2ccccc2)C1=O (configuration not stated)
active: [7] -27.2%
inactive: [1] 32.6% | [2] 110% | [3] 97.3% | [4] 111% | [5] 99.7% | [6] 121% | [8] 123% | [9] 99%

S=c1n(CNc2ccc(Cl)nn2)nc(-c2cc(Cl)cc(Cl)c2Cl)n1/N=C/c1ccc(Cl)cc1
inactive: [1] 32.5% | [2] 61.2% | [3] 114% | [4] 100% | [5] 87.5% | [6] 107% | [7] 76.2% | [8] 108% | [9] 87.4%

Nc1nc(Cl)cc(NCCCCNc2cc(Cl)nc(N)n2)n1
active: [7] -19.9%
inactive: [1] 98.9% | [2] 96.4% | [3] 99.5% | [4] 94.9% | [5] 104% | [6] 113% | [8] 126% | [9] 107%

CC[C@@]1(O)C(=O)OCc2c1cc1n(c2=O)Cc2c-1nc1ccccc1c2/C=N/OC(C)(C)C
active: [1] -6.28% | [2] -2.84% | [3] 3.32% | [6] -15.7% | [7] 8.28% | [9] 1.09%
inactive: [4] 10.5% | [5] 30.1% | [8] 33%

Cc1cn(C2CC(N=[N+]=[N-])C(COP(=O)(O)OP(=O)(O)OP(=O)(O)O)O2)c(=O)[nH]c1=O (configuration not stated)
inactive: [1] 24.3% | [2] 60.7% | [3] 120% | [4] 93% | [5] 108% | [6] 104% | [7] 75.5% | [9] 111%

COc1cccc(C2CC(c3cc(OC)c(OC)c(OC)c3)=NN2)c1 (configuration not stated)
active: [1] 9.95%
inactive: [2] 56.9% | [3] 92.9% | [4] 98.8% | [5] 85.5% | [6] 89.9% | [7] 99.4% | [8] 111% | [9] 63.4%

CCCCOc1nc2ccc(Cl)cc2cc1/C=C/C(=O)/C=C/c1ccc(OC)cc1
active: [2] 8.93%
inactive: [1] 76.2% | [3] 96.2% | [4] 122% | [5] 103% | [6] 110% | [7] 93.2% | [9] 107%

Cc1cc2c(cc1C)N(C(=O)CCl)CCN2C(=O)CCl
active: [1] -13.6% | [2] -41.9% | [3] -4.44% | [4] -74.4% | [5] -72% | [7] -61.8% | [9] -49.7%
inactive: [6] 53%

CN1CCN(Cn2nc(-c3cc(F)c(Cl)cc3Cl)n(/N=C/c3ccc(N(C)C)cc3)c2=S)CC1
inactive: [1] 43.8% | [2] 80.9% | [3] 90.8% | [4] 106% | [5] 106% | [6] 77.4% | [7] 57.8% | [8] 63.5% | [9] 65.9%

c1ccc(CNCCN(CCNCc2ccccn2)Cc2ccc3ccccc3c2)nc1
active: [1] 2.45% | [4] 0.822% | [5] 0.169% | [6] -26% | [7] 7.31% | [9] -13%
inactive: [2] 10.6% | [3] 11.1% | [8] 41.3%

N#CC1=C(N)Oc2c(ccc3ccccc23)C1c1cc(=O)oc2ccc(Cl)cc12 (configuration not stated)
active: [10] -9.67%
inactive: [1] 22.9% | [2] 30.7% | [3] 27.7% | [5] 65.8% | [6] 16.9% | [7] 39.8% | [8] 47.5% | [9] 12.2%

NS(=O)(=O)c1ccc(-n2nc(-c3ccc(Cl)cc3)ccc2=O)cc1
inactive: [1] 64.4% | [2] 99% | [3] 102% | [4] 99.9% | [5] 100% | [6] 93.8% | [8] 88.2% | [9] 68.4%

CC(C)(C)OC(=O)N1CCN(CCn2cc(C(F)(F)F)c3c(Cl)ncnc32)CC1
active: [1] -17.8% | [3] -61.4% | [7] -69.5%
inactive: [2] 86.3% | [5] 103% | [6] 96.9% | [10] 85.2% | [8] 82.5% | [9] 104%

COc1ccc(/C=C/C(=O)c2ccc(NC(=O)CSc3nnc(-c4cc(OC)c(OC)c(OC)c4)o3)cc2)cc1
active: [1] -60.5% | [2] -43.7% | [3] -14.3% | [5] -49.9% | [7] -39.2% | [10] -93.8% | [9] 3.13%
inactive: [6] 85.2% | [8] 45.3%

COC(=O)c1ccc2c(c1)Oc1ccc(Cl)cc1-c1cc(C)nn1-2
inactive: [1] 69.9% | [2] 74.9% | [3] 72.8% | [6] 53.5% | [7] 61.8% | [10] 39% | [8] 55.1% | [9] 73.4%
active: [5] -6.66%

COc1ccccc1C(OC(C)=O)OC(C)=O
inactive: [1] 88.7% | [2] 101% | [3] 112% | [5] 111% | [6] 104% | [7] 112% | [10] 106% | [8] 106% | [9] 100%

COc1cc([C@@H]2c3cc4c(cc3C(OC3O[C@@H]5COC(C)O[C@H]5[C@H](O)[C@H]3O)C3COC(=O)[C@@H]32)OCO4)cc(OC)c1O (some centres not stated)
inactive: [2] 37.4% | [3] 26.9% | [5] 88.3% | [6] 35% | [7] 65.4% | [10] 37.1% | [8] 59.3% | [9] 90.4%
active: [1] -3.83%

CCc1c(C)c2cc3c(c(C)c2oc1=O)OCC(=O)N3
active: [1] 4.96%
inactive: [2] 90.9% | [3] 74.6% | [5] 79.5% | [6] 78.6% | [7] 51.7% | [10] 73.8% | [8] 59.5% | [9] 75.1%

COc1cc(NC(=O)C#Cc2ccccc2)c(OC)cc1Cl
active: [7] 4.48%
inactive: [1] 12.4% | [2] 10.8% | [3] 38.6% | [5] 93.8% | [6] 97.8% | [10] 82.8% | [8] 79.8% | [9] 56.5%

COc1cc(NS(C)(=O)=O)ccc1Cc1c2ccccc2nc2ccccc12
active: [1] -5.52% | [3] 2.44% | [10] -76.6%
inactive: [2] 22% | [5] 38.8% | [6] 18% | [7] 36.5% | [8] 48% | [9] 62.3%

CCN(CC)CC(=O)Nc1c(C)cccc1C
inactive: [1] 98.3% | [2] 114% | [3] 107% | [5] 104% | [6] 109% | [7] 106% | [10] 118% | [8] 110% | [9] 104%

Source: PubChem BioAssay (NCI)
